Activity calls are given as the source filed them. Unless noted, the rule behind the calls is not given here.
Legend:
[1] = resazurin metabolic signal in HepG2 cells – cell-based, resazurin fluorescence, 24 h, PK04 Diversity Set, profiling panel (AID 1172); settings: HepG2 viability, higher = more signal
[2] = budding yeast growth changes without added modifier – OD600, strain BY4716, 24 h, basal condition, primary screen (AID 1173); settings: S. cerevisiae BY4716 growth, OD600, 24 h; higher = more signal, called active from +8 up or from −8 down
[3] = viability profiling in MM1S myeloma cells – cell-based, resazurin fluorescence, basal, 24 h, PK04 Diversity Set, profiling panel (AID 1174); settings: higher = more signal, called active from +8 up or from −8 down;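 note: MM1S multiple myeloma cell line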
[4] = target: Dihydroorotate dehydrogenase (quinone), mitochondrial (Plasmodium falciparum (isolate 3D7)) (UniProt Q08210); assay: inhibition of P. falciparum DHODH – biochemical, C-terminal His tag, absorbance 600 nm, primary screen (AID 1175); settings: PfDHODH enzyme, DCIP absorbance 600 nm; higher = more signal, called active from +8 up or from −8 down;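 note: recombinant parasite enzyme with a five histidine tag at its C terminus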
[5] = inhibition of PAO1 biofilm formation – strain PAO1, LB-PBS medium, absorbance 600 nm, primary screen (AID 1176); settings: P. aeruginosa PAO1 growth/biofilm, A600, 12 h; higher = more signal
[6] = growth modulation of vineyard yeast isolate – strain RM11-1a, OD600, basal, 24 h, primary screen (AID 1177);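 note: cultures grown under basal conditions with no added stressor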; settings: S. cerevisiae RM11-1a growth, OD600, 24 h; higher = more signal, called active from +8 up or from −8 down
[7] = growth of efflux-deficient E. coli DRC39 – strain DRC39, OD650, 24 h, E. coli filamentation inducers, primary screen (AID 1178);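 note: growth measured as culture turbidity by optical density at 650 nm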; settings: E. coli DRC39 acrAB, higher = more signal, called active from +8 up or from −8 down
[8] = growth of efflux-deficient E. coli DRC39 – strain DRC39, OD650, 48 h, E. coli filamentation inducers, primary screen (AID 1179);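 note: screen aims at cell division blockers that make cells filament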; settings: E. coli DRC39 delta-acrAB growth, higher = more signal, called active from +8 up or from −8 down
[9] = viability profiling in RPMI8226 myeloma cells – cell-based, resazurin fluorescence, basal, 24 h, PK04 Diversity Set, profiling panel (AID 1180); settings: higher = more signal;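 note: RPMI8826 multiple myeloma cell line at 5000 cells per well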
[10] = target: E3 ubiquitin-protein ligase XIAP (Homo sapiens) (UniProt P98170); assay: small molecules binding XIAP protein – biophysical, small-molecule microarray, fluorescence 635 nm, primary screen (AID 1181); settings: higher = more signal;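 note: score merges 667 nm emission and signal to noise over triplicate slides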
[11] = system: XIP peptide (Xip251-270) binding; assay: XIP fragment 251-270 binding compounds – biochemical, small-molecule microarray, fluorescence 635/667 nm, 0.1 µg/mL protein, primary screen (AID 1182); settings: fluorescent protein binding, 635 nm, higher = more signal, called active from +8 up or from −8 down
XIP peptide (Xip251-270) = assay: compounds binding XIP fragment 251-270 – biochemical, small-molecule microarray, fluorescence 635/667 nm, 0.5 µg/mL protein, primary screen (AID 1183); settings: fluorescence 635 nm, higher = more signal
[12] = blood-stage malaria parasite viability loss – strain 3D7, DAPI fluorescence, 100 nL, primary screen (AID 1184);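 note: parasites grown inside human red blood cells in medium with human serum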; settings: P. falciparum 3D7 growth, 3 d, higher = more signal
[13] = target: Homeobox protein Hox-A13 (Mus musculus) (UniProt Q62424); assay: disruptors of Hoxa13 oligonucleotide interaction – biochemical, fluorescence polarization, labeled oligonucleotide, primary screen (AID 1185); settings: Hoxa13:DNA binding, 15 min, higher = more signal, called active from +8 up or from −8 down
[14] = blockers of DNA damage checkpoint Chk1 activation – imaging, HeLa, hydroxyurea, phospho-Chk1 antibody, percent positive cells, primary screen (AID 1186); settings: hydroxyurea-induced phospho-Chk1 immunofluorescence imaging, higher = more signal
[15] = blockers of DNA damage checkpoint Chk1 activation – imaging, HeLa, hydroxyurea, phospho-Chk1 nuclear intensity, primary screen (AID 1187); settings: hydroxyurea-induced phospho-Chk1 immunofluorescence imaging, higher = more signal

Sequence of Dihydroorotate dehydrogenase (quinone), mitochondrial (Plasmodium falciparum (isolate 3D7)) (Q08210 whole entry, looked up): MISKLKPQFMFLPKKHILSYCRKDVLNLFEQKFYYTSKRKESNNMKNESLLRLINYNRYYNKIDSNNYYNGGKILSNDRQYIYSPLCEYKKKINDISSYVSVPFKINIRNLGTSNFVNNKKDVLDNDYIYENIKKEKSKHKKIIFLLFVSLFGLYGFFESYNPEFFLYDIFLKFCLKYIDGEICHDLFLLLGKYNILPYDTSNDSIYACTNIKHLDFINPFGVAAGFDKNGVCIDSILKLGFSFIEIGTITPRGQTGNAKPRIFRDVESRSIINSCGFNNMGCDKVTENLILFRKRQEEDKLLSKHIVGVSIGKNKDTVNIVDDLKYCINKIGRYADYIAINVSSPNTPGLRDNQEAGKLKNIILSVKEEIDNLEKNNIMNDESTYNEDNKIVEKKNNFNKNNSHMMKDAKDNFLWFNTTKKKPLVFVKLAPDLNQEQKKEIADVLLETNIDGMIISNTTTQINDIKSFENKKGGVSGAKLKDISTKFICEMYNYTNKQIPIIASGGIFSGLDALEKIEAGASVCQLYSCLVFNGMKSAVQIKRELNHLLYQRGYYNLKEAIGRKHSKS
Sequence of E3 ubiquitin-protein ligase XIAP (Homo sapiens) (P98170 whole entry, looked up, the tested form may be a part): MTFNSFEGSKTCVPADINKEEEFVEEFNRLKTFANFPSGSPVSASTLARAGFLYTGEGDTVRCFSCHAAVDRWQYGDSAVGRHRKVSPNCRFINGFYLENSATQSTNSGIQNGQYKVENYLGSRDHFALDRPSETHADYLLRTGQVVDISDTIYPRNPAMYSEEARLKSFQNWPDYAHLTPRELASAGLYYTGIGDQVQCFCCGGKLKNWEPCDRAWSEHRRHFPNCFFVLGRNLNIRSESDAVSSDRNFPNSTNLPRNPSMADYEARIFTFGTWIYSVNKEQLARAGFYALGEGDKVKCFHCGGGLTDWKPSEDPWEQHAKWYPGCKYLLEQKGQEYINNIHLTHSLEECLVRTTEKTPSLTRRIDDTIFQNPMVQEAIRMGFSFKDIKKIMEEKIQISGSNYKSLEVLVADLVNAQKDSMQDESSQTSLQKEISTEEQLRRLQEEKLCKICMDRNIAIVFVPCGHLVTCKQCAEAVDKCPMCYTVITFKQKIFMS
Sequence of Homeobox protein Hox-A13 (Mus musculus) (Q62424 whole entry, looked up): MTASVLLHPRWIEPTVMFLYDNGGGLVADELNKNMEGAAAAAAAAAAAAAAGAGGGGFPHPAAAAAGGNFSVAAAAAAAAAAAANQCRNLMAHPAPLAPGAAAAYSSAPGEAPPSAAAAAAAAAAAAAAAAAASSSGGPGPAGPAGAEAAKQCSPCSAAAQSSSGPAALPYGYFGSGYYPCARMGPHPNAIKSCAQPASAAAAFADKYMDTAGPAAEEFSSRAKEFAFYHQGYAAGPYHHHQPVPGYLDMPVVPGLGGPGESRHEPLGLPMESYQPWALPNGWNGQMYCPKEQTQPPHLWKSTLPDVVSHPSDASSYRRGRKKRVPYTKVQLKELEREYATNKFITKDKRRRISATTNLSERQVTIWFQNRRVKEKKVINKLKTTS

With `O=C1C[C@]2(c3ccc([N+](=O)[O-])cc3)C(=O)N(CCN3CCOCC3)c3cc(CO)ccc3[C@H]2N1CC12CC3CC(CC(C3)C1)C2` the z-score [1] was -0.0113, the z-score [2] was -0.0207 (inactive) and the z-score [3] was 0.639 (inactive). For the same molecule, the composite z-score [4] was -6.92 (inactive), the z-score [5] was 0.277 (inactive) and the z-score [6] was -0.028 (inactive). The z-score [7] was 0.577 (inactive), the z-score [8] was -0.0127 (inactive) and the z-score [9] was -0.391. The composite z-score [10] was 0.476, the composite z-score [11] was 0.288 (inactive) and the composite z-score (XIP peptide (Xip251-270)) was -0.307. For the same molecule, the z-score [12] was -0.226, the z-score [13] was -2.32 (inactive) and the z-score [14] was 0.416 (inactive). For the same molecule, the z-score [15] was 0.394 (inactive).

In the case of `O=C1C2C=CC(C(O)c3ccc([N+](=O)[O-])cc3)N(Nc3ccc([N+](=O)[O-])cc3)C2C(=O)N1c1ccccc1` (stereo not given), the z-score [1] is reported as -0.686, the z-score [2] is reported as 1.61 (inactive) and the z-score [3] is reported as -0.858 (inactive). The composite z-score [4] was 1.2 (inactive), the z-score [5] was 1.64 (inactive) and the z-score [6] was 1.44 (inactive). For the same molecule, the z-score [7] was -1.3 (inactive), the z-score [8] was -1.09 (inactive) and the z-score [9] was -0.823. The composite z-score [10] was 0.23, the composite z-score [11] was 1.39 (inactive) and the composite z-score (XIP peptide (Xip251-270)) was 0.813. The z-score [12] was -0.498, the z-score [13] was -4.02 (inactive) and the z-score [14] was 0.822 (inactive). The z-score [15] was -0.512 (inactive).

In the case of `Cc1ccc(S[C@]2(C(=O)O)CC(=O)N(Cc3ccccc3)[C@@H]2c2ccc(CO)cc2I)cc1`, the z-score [1] is reported as -0.201, the z-score [2] is reported as -3.44 (inactive) and the z-score [3] is reported as -2.14 (inactive). The composite z-score [4] was -0.975 (inactive), the z-score [5] was 0.649 (inactive) and the z-score [6] was -1.44 (inactive). The z-score [7] was -0.256 (inactive), the z-score [8] was -0.246 (inactive) and the z-score [9] was -1.26. For the same molecule, the composite z-score [10] was -0.287, the composite z-score [11] was 0.233 (inactive) and the composite z-score (XIP peptide (Xip251-270)) was 0.564. For the same molecule, the z-score [12] was -0.58, the z-score [13] was -2.92 (inactive) and the z-score [14] was -0.123 (inactive). The z-score [15] was -0.134 (inactive).

With `CCCCCN1CC=CC23O[C@@H]4C=CCOC(=O)[C@@H]4[C@H]2C(=O)N(CCCCCCO)[C@@H]3C1=O` (stereo not given in full) the z-score [1] was 0.547, the z-score [2] was 0.428 (inactive) and the z-score [3] was 0.806 (inactive). The composite z-score [4] was -0.473 (inactive), the z-score [5] was 0.454 (inactive) and the z-score [6] was 0.151 (inactive). For the same molecule, the z-score [7] was 0.282 (inactive), the z-score [8] was 0.225 (inactive) and the z-score [9] was 0.922. For the same molecule, the composite z-score [10] was 0.114, the composite z-score [11] was 0.282 (inactive) and the composite z-score (XIP peptide (Xip251-270)) was -0.325. The z-score [12] was -0.658, the z-score [13] was -4.08 (inactive) and the z-score [14] was -0.0533 (inactive). For the same molecule, the z-score [15] was 0.0434 (inactive).

For `CC(C)c1ccc(NN2C(C(O)c3ccc4c(c3)OCO4)C=CC3C(=O)N(c4ccccc4)C(=O)C32)cc1` (stereo not given), the z-score [1] was -1.13, the z-score [2] was -0.791 (inactive) and the z-score [3] was -0.165 (inactive). The composite z-score [4] was -0.0797 (inactive), the z-score [5] was 1.08 (inactive) and the z-score [6] was 0.266 (inactive). For the same molecule, the z-score [7] was -0.167 (inactive), the z-score [8] was -0.563 (inactive) and the z-score [9] was -0.191. For the same molecule, the composite z-score [10] was 0.0641, the composite z-score [11] was 0.803 (inactive) and the composite z-score (XIP peptide (Xip251-270)) was 0.665. The z-score [12] was -0.121, the z-score [13] was -1.45 (inactive) and the z-score [14] was -0.575 (inactive). For the same molecule, the z-score [15] was -0.575 (inactive).

For `O=C1O[C@@H](c2ccccc2)[C@@H](c2ccccc2)N2[C@@H](c3ccc(OCCO)cc3)[C@]3(C(=O)Nc4ccccc43)[C@@H](C(=O)N3CCN(c4ncccn4)CC3)[C@H]12`, the z-score [1] was -0.18, the z-score [2] was 0.944 (inactive) and the z-score [3] was -0.271 (inactive). The composite z-score [4] was -2.37 (inactive), the z-score [5] was 1.47 (inactive) and the z-score [6] was 2.78 (inactive). For the same molecule, the z-score [7] was 0.142 (inactive), the z-score [8] was 1.07 (inactive) and the z-score [9] was 0.652. For the same molecule, the composite z-score [10] was -0.227, the composite z-score [11] was 0.0629 (inactive) and the composite z-score (XIP peptide (Xip251-270)) was 0.812. The z-score [12] was -2.11, the z-score [13] was 1.84 (inactive) and the z-score [14] was 0.189 (inactive). The z-score [15] was 0.644 (inactive).

With `CO[C@H]1O[C@H](CO)[C@@H](OC(=O)Nc2ccc(C#N)cc2)[C@H](OC(=O)c2cc3ccccc3[nH]2)[C@H]1OC(=O)c1cc2ccccc2[nH]1` the z-score [1] was -0.115, the z-score [2] was -1.05 (inactive) and the z-score [3] was -1.76 (inactive). For the same molecule, the composite z-score [4] was -1.68 (inactive), the z-score [5] was 1.63 (inactive) and the z-score [6] was -1.67 (inactive). For the same molecule, the z-score [7] was 2.96 (inactive), the z-score [8] was 2.93 (inactive) and the z-score [9] was -1.7. For the same molecule, the composite z-score [10] was -0.0448, the composite z-score [11] was 2.37 (inactive) and the composite z-score (XIP peptide (Xip251-270)) was 0.875. For the same molecule, the z-score [12] was -1.96, the z-score [13] was -2.26 (inactive) and the z-score [14] was -0.487 (inactive). The z-score [15] was -0.52 (inactive).

With `CCOC(=O)C[C@H]1[C@H](OC(=O)c2ccc(C(=O)c3ccccc3)cc2)[C@@H](NC(=O)c2ccc(-c3ccccc3)cc2)c2cc(OCCCO)ccc2N1C(=O)c1ccc2ccccc2n1` the z-score [1] was 0.206, the z-score [2] was -1.1 (inactive) and the z-score [3] was 0.38 (inactive). The composite z-score [4] was -1.69 (inactive), the z-score [5] was -0.0998 (inactive) and the z-score [6] was -0.0276 (inactive). The z-score [7] was 0.254 (inactive), the z-score [8] was 1.23 (inactive) and the z-score [9] was 0.909. For the same molecule, the composite z-score [10] was 0.119, the composite z-score [11] was 1.25 (inactive) and the composite z-score (XIP peptide (Xip251-270)) was 0.388. For the same molecule, the z-score [12] was -1.04, the z-score [13] was -0.834 (inactive) and the z-score [14] was -0.916 (inactive). The z-score [15] was -0.596 (inactive).

With `COC(=O)C1=CCC(c2cccc(Cl)c2)O1` (stereo not given) the z-score [1] was -0.0749, the z-score [2] was -3.58 (inactive) and the z-score [3] was -0.232 (inactive). For the same molecule, the composite z-score [4] was -0.861 (inactive), the z-score [5] was 0.216 (inactive) and the z-score [6] was -0.695 (inactive). The z-score [7] was -0.0684 (inactive), the z-score [8] was -0.0113 (inactive) and the z-score [9] was -0.646. The composite z-score [10] was -0.0962, the composite z-score [11] was -0.0103 (inactive) and the composite z-score (XIP peptide (Xip251-270)) was 0.45. For the same molecule, the z-score [12] was -0.539, the z-score [13] was -0.451 (inactive) and the z-score [14] was 0.456 (inactive). For the same molecule, the z-score [15] was 0.498 (inactive).

With `CN(C)C(=O)[C@@]1(Cc2ccccc2)N=C(c2ccc(OCCCO)cc2)O[C@H]1c1ccccc1CN=[N+]=[N-]` the z-score [1] was -0.412, the z-score [2] was -0.618 (inactive) and the z-score [3] was -1.23 (inactive). The composite z-score [4] was 0.519 (inactive), the z-score [5] was 0.535 (inactive) and the z-score [6] was -0.112 (inactive). For the same molecule, the z-score [7] was -0.0193 (inactive), the z-score [8] was -0.139 (inactive) and the z-score [9] was -1.23. The composite z-score [10] was 0.215, the composite z-score [11] was 2.74 (inactive) and the composite z-score (XIP peptide (Xip251-270)) was 0.746. For the same molecule, the z-score [12] was -2.11, the z-score [13] was -1.69 (inactive) and the z-score [14] was 0.264 (inactive). For the same molecule, the z-score [15] was 0.492 (inactive).

— PubChem BioAssay
